# Screening data deposited in PubChem BioAssay by National Center for Advancing Translational Sciences (NCATS).
# Most compounds without a hit are left out; they make up all but 21% or so of the library.
# Pf growth 48h: P. falciparum growth inhibition at 48 hours (one generation); AID 504832; 310,000 tested, 5.9% active; P. falciparum luciferase growth in erythrocytes, 48 h; Potency, µM (doses to about 28.7 µM), for the others: at the top dose activity change, negative = inhibition, hits mostly inhibitors; active = well fitted inhibition curve with a large enough effect; inconclusive = small, poorly fitted or top-dose-only effect, or another doubt; inactive = no such curve, though single readings can be large or run the other way; also: potency is read from the fitted curve at half-maximal effect; % is scaled to controls: 0 for no effect and ±100 for the full control effect
#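 Erythrocytes infected with P. falciparum carrying an integrated firefly luciferase reporter (2% hematocrit, 0.1% parasitemia final) were exposed to compounds in RPMI 1640 with 0.5% Albumax at 37 C, 5% CO2. Growth inhibition was scored as reduced luminescence.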
# SARS PLpro yeast: blocks SARS-CoV papain-like protease in a yeast assay. 330,000 tested, 0.19% active. Potency, µM (top dose mostly 32.9 µM), without a hit: at the highest dose activity, positive = growth rescue, actives largely listed as activators. S. cerevisiae expressing SARS-CoV PLpro, growth rescue; also: potency is read from the fitted curve at half-maximal effect; 0% is about no effect; nearly all actives have a fitted effect of over 55% in size
# Shiga inhibitor: blocks Shiga toxin action in Vero cells; Vero cells, Shiga toxin protein synthesis inhibition reporter; inhibition, % at 38.7 µM; 290,000 tested, 9.2% active; in the data active = inhibition mostly above about 28%, no sharp cut-off; inactive = mostly below about 43%; also: 0% is about no effect
# NS1 inh: influenza NS1 inhibition | Potency, µM (top dose mostly 46.1 µM), inactives show top-dose activity, positive = more growth | 270,000 tested, 0.4% active; also: potency is read from the fitted curve at half-maximal effect; actives are rising curves; nearly all actives have a fitted effect of over 50% in size
#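 Compounds were scored for reversing the slow growth caused by influenza A NS1 in S. cerevisiae, measured by optical density at 600 nm. Assay medium contained 2% galactose at pH 6.0; NS1-free yeast of the same strain were the positive control.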
# Pf growth 96h: inhibits malaria parasite growth, 96 h; P. falciparum luciferase reporter growth, 96 h; Potency, µM (top dose mostly 28.7 µM), without a hit: at the highest dose activity change, negative = inhibition, actives largely listed as inhibitors; 320,000 tested, 6.9% active; active = well fitted inhibition curve with a large enough effect; inconclusive = small, poorly fitted or top-dose-only effect, or another doubt; inactive = no such curve, though single readings can be large or run the other way; also: potency is read from the fitted curve at half-maximal effect; % is scaled to controls: 0 for no effect and ±100 for the full control effect
#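 Infected RBCs, 2% Hct / 0.05% parasitemia final; luciferase-reporter P. falciparum; cpd 96 h, 37 C, 5% CO2; luciferase detection reagent; luminescence.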
# CHX counter: counter-screen hit for Shiga toxin inhibitors, cycloheximide; cell reporter, cycloheximide protein synthesis inhibition counterscreen; max response, %; 300,000 tested, 12% active; AID 2314; in the data active = max response mostly above about 13%, no sharp cut-off; inactive = mostly below about 14%; also: read at 38.3 µM for the half of the compounds with a filed dose; 0% is about no effect
# * marks the source's active call; other numbers are inactive results; ? = inconclusive; nt = no result shown; ! = not active in a repeat; [ ] = another dose, or the depositor's remark. Unless noted, calls follow the shape of the full dose curve.
SMILES,Pf growth 48h,SARS PLpro yeast,Shiga inhibitor,NS1 inh,Pf growth 96h,CHX counter
C(=C\c1ccccc1)/C=N/Nc1nc2ccccc2[nH]1,?,-14%,89*,-11%,3.3µM*,27*
CCOc1cc(C(=O)N2CCC(CC3CC(c4cccc(Br)c4)=NO3)(C(=O)NCC3CCCCC3)CC2)cc(OCC)c1OCC (stereo unspecified),0.37µM*,10%,-7,-12%,?,-2
Cc1nc2ccccc2c(=O)n1N,nt,2%,20,-12%,-21%,-2
CCC(C)NCC(O)(c1ccc(Cl)cc1)c1ccc(Cl)cc1 (stereo unspecified),?,-2%,-19,nt,2.9µM*,-3
CC(=O)Nc1ccc(S(=O)(=O)NNC(=O)c2cccc([N+](=O)[O-])c2)cc1,6%,-4%,-7,3%,4%,-6
N/C(=N\OC(=O)c1cc(Br)ccc1Cl)c1ccccn1,159%[5.75 µM],2%,77*,nt,33%,52*
N#Cc1nc(-c2ccccc2F)oc1NCCN1CCOCC1,nt,4%,1,-8%,9.3µM*,-3
COc1ccc(C(=O)Nc2ccc(S(=O)(=O)NCc3ccco3)cc2)cc1OC,-12%,-3%,14,10%,-17%,-2
CCN(CC)C(=O)COc1ccc(-c2ccccc2)cc1,nt,1%,52,-37%,17%,31*
COc1ccc(/C=C2\SC(=O)N(CCNC(=O)Cn3cnnn3)C2=O)cc1,208%,-13%,157*,-2%,nt,32*
O=C(CSc1ccc2nnc(CCNC(=O)c3ccc(F)cc3)n2n1)NCc1ccco1,-16%,7%,-5,19%,-5%,-3
Cc1nnc(SC(C)C(=O)N2CCc3ccccc32)s1 (stereo unspecified),6%,-4%,-6,-48%,nt,0
CCN(CC)C(=O)Oc1cc(=O)n2c3c(cccc13)CCC2,8%,27%,-6,-31%,-1%,6
NS(=O)(=O)c1ccc2nc(NC(=O)Nc3ccccc3F)sc2c1,192%,1%,105*,-7%,368%,50*
CS(=O)(=O)N(CC(N)=O)c1cccc(Br)c1,7%,-4%,-4,0%,3.7µM*,-1
O=C(CSc1n[nH]c(-c2ccccn2)n1)Nc1cccc(Cl)c1,?,0%,-11,-9%,?,-1
COc1ccc(CCn2nnnc2C(CC(C)C)N2CCC(C(N)=O)CC2)cc1OC (stereo unspecified),12%,3%,-1,-2%,12µM*,-1
COc1ccc(OCc2nnc(SC(C)C(=O)Nc3nccs3)n2-c2ccccc2)cc1 (stereo unspecified),?,4%,-9,-45%,14%,-3
Fc1cccc(COc2ccccc2CNc2ccccc2)c1,-18%,?,18,11%,-23%,-2
CCCS(=O)(=O)N1CCC(C(=O)NCCC(C)C)CC1,5%,-3%,28,nt,33%,8
COc1ccc(OC)c(NC(=O)COC(=O)CCCN=C2NS(=O)(=O)c3ccccc32)c1,nt,-2%,nt,nt,nt,nt
CCN(CC)C(=O)c1ccc(COc2ccccc2Br)o1,0%,-2%,38,-63%,nt,17
CCOC(=O)Nc1cc(NC(=O)OCC)c(C)nc1C,13%,-3%,-3,2%,48%,1
Cc1cnc(C(=O)OCC(=O)Nc2ccc(Br)cc2F)cn1,58%,-5%,nt,nt,43%,nt
Cc1c(C#N)c(NC(=O)CCl)n(Cc2ccccc2)c1C,?,0%,-5,5%,19µM*,11
SMILES,Pf growth 48h,SARS PLpro yeast,Shiga inhibitor,NS1 inh,Pf growth 96h,CHX counter
COc1cccc(CNc2ccc(S(=O)(=O)N3CCCC3)cn2)c1,nt,-4%,nt,nt,nt,nt
O=C(Cn1cnc2c(nnn2Cc2ccccc2)c1=O)N1CCCc2ccccc21,?,7%,-4,-38%,12µM*,-2
CN(Cc1ccc(Cl)cc1Cl)C(=O)CNC(=O)c1ccco1,6%,24%,14,-1%,0%,1
COc1ccc(NC(=S)Nc2ncccc2C)c(OC)c1,19%,6%,68,-63%,?,63*
COc1ccc(S(=O)(=O)N2CCN(CC(=O)c3ccc(O)c(O)c3)CC2)cc1,-3%,-5%,-8,-8%,15µM*,-1
C(=N\Nc1ncnc2ccccc12)/c1ccccc1,335%,2%,71*,nt,133%,24*
Cc1ccnc(NS(=O)(=O)c2ccc(NC(=O)C3C4C=CC(C4)C3C(=O)O)cc2)n1 (stereo unspecified),27%,0%,-7,3%,?,-2
Cc1ccc(NC(=O)/C=C/c2cccs2)c([N+](=O)[O-])c1,161%,11%,63*,-2%,12%,41*
O=C(O)c1ccc(N(Cc2ccccc2)S(=O)(=O)c2ccccc2)cc1,-4%,1%,3,4%,9.3µM*!,-5
COc1ccc(Nc2nc(Cl)c(C=O)s2)cc1,-2%,0%,21,nt,-4%,9
Cc1ccnc(NC(=O)C2CCCN(S(=O)(=O)c3ccc4[nH]c(=O)ccc4c3)C2)c1 (stereo unspecified),-1%,-4%,12,-8%,?,11
COc1ccc(CCNS(=O)(=O)c2ccc(OC)cc2)cc1,30%,-8%,-7,-85%,?,-4
Cc1ccc2nc3c(c(Nc4ccc5c(c4)OCCO5)c2c1)CCC3,4.1µM*,9%,2,-26%,?,10
CN(CCc1ccccn1)C(=O)CCC1CCCN(C(=O)c2cscn2)C1 (stereo unspecified),0%,0%,-3,4%,35%,1
CSC(=NNC(=O)c1ccc(O)cc1)SC,nt,7%,42*,-6%,-30%,20
C(=Nc1ccc(N2CCOCC2)cc1)c1c[nH]c2ccccc12,61%,-1%,89*,25%,-14%,42*
CCCN(/C=N/c1sc2c(c1C#N)CCCCC2)CCC,?,14%,18,-1%,0%,16
O=C(NNC(=O)c1ccco1)c1ccccc1,49%,1%,19,-1%,13%,19*
NC(=O)NC(CC(=O)NNC(=O)c1ccccn1)c1ccccc1Cl (stereo unspecified),-24%,-6%,nt,nt,?,nt
Cc1ccc(Cn2c(SCC(C)C)nc3c2c(=O)n(C)c(=O)n3C)cc1,3.7µM*,4%,9,-47%,nt,2
Cc1ccccc1N/N=C/c1c(C)nc2ccccn12,9.3µM*,-3%,-5,-5%,?,-3
